From the supplement of paper PMC12669032

What follows are compounds tested on Coprococcus comes (assay: growth AUC relative to DMSO control (median of replicates) (fraction); higher = more growth (less inhibition), active = hit call of the paper). Conditions: 20 µM; 24 h;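 active = AUC reduced over 20% with Padj below 0.05 in at least 2 of 3 replicates; inactive = otherwise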.
Outline: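 OD600 was recorded every hour for 24 h in anaerobic monocultures of gut bacteria kept at 37 °C in mGAM, seeded at OD600 0.05 and given 20 µM compound in 1% DMSO. The area under each growth curve was scaled to the plate median of solvent-only wells, or to row and column medians for the industrial chemical plate. Before this step, the minimum OD was set to 0. Reported values are medians of three biological replicates run on separate days.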

Growth AUC, inactive:
CSC(=O)c1cccc2nnsc12 1.01
Cc1ccc2c(c1)[C@H](Nc1nc(N)nc(C(C)F)n1)[C@@H](C)C2 (stereo partly specified) 0.968
CCOC(=O)c1cnn(C)c1S(=O)(=O)NC(=O)Nc1nc(OC)cc(OC)n1 0.991
C/C=C/C(=O)Oc1c(C(C)CCCCCC)cc([N+](=O)[O-])cc1[N+](=O)[O-] (mixture of isomers) 0.509
CCOC(=O)C(C)N(C(=O)c1ccccc1)c1ccc(Cl)c(Cl)c1 (stereo unspecified) 0.971
COC(=O)c1c(Cl)ccc(Cl)c1OC 1.04
c1ccc(Sc2ccccc2)cc1 1.02
O=C(O)Cc1c[nH]c2ccccc12 1.03
Cc1cc(C)c(C2=C(O)C3(CCCC3)OC2=O)c(C)c1 0.981
CC(=O)Oc1c(Cl)c(Cl)c(Cl)c(Cl)c1Cl 0.953
CCNc1nc(NC(C)CC)nc(OC)n1 (stereo unspecified) 1.02
COc1cc(OC)nc(NC(=O)NS(=O)(=O)Nc2ccccc2C(=O)C2CC2)n1 0.952
CCCCC(CC)COC(=O)COc1cc(Cl)c(Cl)cc1Cl (stereo unspecified) 0.976
CSc1nnc(C(C)(C)C)c(=O)n1/N=C/C(C)C 1.02
CC[N+](CC)(CC(=O)Nc1c(C)cccc1C)Cc1ccccc1.O=C([O-])c1ccccc1 1.04
CCCCOCCOCCOCc1cc2c(cc1CCC)OCO2 1.06
